Measured values: PubChem BioAssay AID686978 (National Center for Advancing Translational Sciences (NCATS), 2013)
“And” between values parts separate entries of the source, which are not always exact repeats. Equal entries are not always repeated. The whole screen tested about 420,000 compounds, of which about 64,000 (15%) were called active. Roughly 27% stayed inconclusive and do not appear here. The call rests on the fitted dose curve; in most records, active means well fitted inhibition curve with a large enough effect; inconclusive means small, poorly fitted or top-dose-only effect; inactive means flat fitted curve, though single readings scatter. A selection follows. Where a call stands in place of a potency, no number is given.

Assay: qHTS for Inhibitors of human tyrosyl-DNA phosphodiesterase 1 (TDP1): qHTS in cells in absence of CPT; further: nearly all actives have a fitted effect of over 55% in size
Conditions: DT40 Tdp1-/- hTDP1 cells, no CPT, ATP luminescence, 48 h; activity change, negative = growth inhibition: at 46.2 µM (top of the series)
Text: Human tyrosyl-DNA phosphodiesterase 1 (TDP1) is a novel repair gene, and we propose to use it as a new target for anticancer drug development. TDP1 is not an essential protein, but under treatment with topoisomerase I poison (camptothecin: CPT), TDP1 works as a critical factor for cell survival. To directly identify novel TDP1 inhibitors active in a cellular environment, we have knocked-out the Tdp1 gene in chicken DT40 cells (Tdp1-/-) and generated a complemented counterpart cells that contains a stable transfection of the human TDP1 gene (Tdp1-/-;hTDP1 cells). For the primary screen, Tdp1-/-;hTDP1 cells will be exposed to small molecules in the presence or absence of CPT, and their growth kinetics will be evaluated after 48 hours by measuring ATP activity. […] The hit compounds will then be evaluated in the presence or absence of CPT using Tdp1-/- cells. […] In tertiary assays, biochemical gel-based assays will be used to assess whether the hit compounds specifically target TDP1.
To this end, we have screened this cell line against the MLSMR in two primary screens. In one screen we add CPT and in the other we screen in the absence of CPT; this AID represents the screen where CPT was absent.
NIH Chemical Genomics Center [NCGC]
NIH Molecular Libraries Probe Centers Network [MLPCN]
Assay Submitter (PI): Yves Pommier, NCI
DT40-hTDP1 cells without 20 nM Camptothecin (add 20 microL of DMSO in 1 L of cell culture medium) were dispensed at 400 cells/5microL/well in tissue culture treated 1536-well white wall/solid bottom assay plates (Greiner Bio-One North America, NC, U.S.A.) using a Multidrop Combi 8 channel dispenser (Thermo Fisher, Waltham, MA, USA). 23 nL compounds and controls were transferred using the pin tool (Kalypsys, San Diego, CA, USA) to the assay plates. The assay plates were then incubated at 37 masculineC for a minimum 48 hr. Three microL of Cell Titer Glo solution was added to the plates and incubated at RT in dark for 30 min. Luminescence was read using ViewLux (Perkin Elmer) with 1 sec exposure slow speed, high gain and 2x binning.
Potency means the concentration at half of the fitted maximal effect.

Compound	Potency
CCc1nn(CCCN2CCN(c3cccc(Cl)c3)CC2)c(=O)n1CCOc1ccccc1	15 µM (active) and 5.31 µM (active)
CCCOC(=O)c1c(NC(=O)c2cc3nc(-c4ccc(OC)cc4)cc(C(F)(F)F)n3n2)sc2c1CCCC2	inactive
CCN(CC)S(=O)(=O)c1ccc(N2CCOCC2)c(C(=O)O)c1	inactive
C[C@H](C(=O)CC(=O)OC(C)(C)C)[C@H](O)c1ccc(C(F)(F)F)cc1	inactive
Cc1nonc1NC(=O)c1ccccc1Br	inactive
C#CC(C)(CC)NC(=O)Cn1nnc(-c2ccc(OCc3c(F)cccc3Cl)cc2)n1 (stereo unspecified)	18.4 µM (active)
O=c1c(-c2cccc(Cl)c2)c[nH]n1-c1ccccc1	16.4 µM (active)
CCn1c2ccccc2c2cc(CC(N)=O)ccc21	inactive
CCN(C(=O)COC(=O)C1CCN(S(=O)(=O)c2ccc(C)c(C)c2)CC1)C1CCS(=O)(=O)C1 (stereo unspecified)	inactive
O=C1CC(Cc2ccccc2)C(=O)N1c1ccc(Cl)cn1 (stereo unspecified)	inactive
N#Cc1ccsc1NC(=O)CN1CCN(S(=O)(=O)c2cc(Cl)ccc2Cl)CC1	20.6 µM (active)
Cc1ccc(C(=O)O)cc1S(=O)(=O)NCC1CCCO1 (stereo unspecified)	inactive
CC(=O)N1CCN(CC(=O)Nc2ccc(C)c(F)c2)CC1	inactive
CCc1nnc(NC(=O)CCC(=O)O)s1	inactive
COc1ccc(S(=O)(=O)N(CC(=O)N/N=C/c2ccccc2C(=O)O)c2ccccc2OC)cc1	inactive
O=C(NC1CCCCC1)C1c2ccccc2C(=O)N1Cc1ccco1 (stereo unspecified)	inactive
CC(NS(=O)(=O)c1ccc(Cl)cc1)C(=O)Nc1ccc2c(c1)OCCO2 (stereo unspecified)	inactive
O=C(NCc1cccs1)c1ccc(CS(=O)Cc2ccccc2Cl)o1 (stereo unspecified)	inactive
Cc1csc(NC(=O)CSc2nc(=O)cc(N)n2-c2ccc(F)cc2)n1	inactive
O=C(Nc1ccccc1Cl)O/N=C(/c1ccccc1)c1ccccn1	inactive
CCCCCCCCN1C(=O)[C@H](CC(=O)NCc2cccc3ccccc23)C[C@@]2(C(=O)OC)CCCCC=C12	20.6 µM (active)
COc1ccc(NC(=S)SC)cc1OC	inactive
Cc1ccc(S(=O)(=O)N(CCc2ccccc2)c2ccc3c(c2)C2CC3CCN2C(=O)OCc2ccccc2)cc1 (stereo unspecified)	9.2 µM (active)
CC1CCCCN1CCCNc1ccc(C(CC(N)=O)NC(=O)c2ccccc2)cc1[N+](=O)[O-] (stereo unspecified)	inactive
O=C(Nc1ccc(C(=O)O)cc1)/C(=C\c1ccccc1)NC(=O)c1ccc(Br)cc1	inactive
COc1cc(CCN=Cc2ccccc2O)c([N+](=O)[O-])cc1OC	inactive

Compound	Potency
O=C1CCC(CCC(=O)N2CCCC(C(=O)c3ccc(Cl)cc3)C2)=NN1 (stereo unspecified)	inactive
O=C(OCc1ccccc1F)c1ccc2c(c1)OCCO2	inactive
O=C(c1ccc2c(c1)N(Cc1ccc(F)cc1)C(=O)CS2)N1CCOCC1	inactive
N/C(=N\OC(=O)CC1CCCCC1)c1ccccc1	inactive
CN(C)C(=O)CCc1ccc2c3c([nH]c2c1)[C@]1(CCc2ccccc2)[C@@H](C(=O)N2CCCCC2)C[C@H](CC(=O)NCCC2=CCCCC2)C(=O)N1CC3	9.2 µM (active)
O=C(CSc1nncs1)NC1CCCc2ccccc21 (stereo unspecified)	inactive
CCN(CC)Cc1c(C(=O)OC)nnn1-c1nonc1N	inactive
CC(C)(C)c1ccc(C(=O)NNC(=O)Cc2ccccc2)cc1	inactive
Cc1ccccc1S(=O)(=O)Cc1ccc(C(=O)NCCN2CCCCC2C)o1 (stereo unspecified)	inactive
CC(=O)Oc1cccc(C(=O)Nc2ccccc2NC(=O)c2cccc(OC(C)=O)c2)c1	inactive
C=CCOc1ccc(/C=C/C(=O)OCC(=O)NCC2CCCO2)cc1 (stereo unspecified)	inactive
CCOC(=O)[C@@H]1[C@H]2COc3cc(OC)ccc3[C@@H]2N2C(=O)N(c3cccc(C)c3)C(=O)[C@@]12C	inactive
O=c1nc2s/c(=C\c3ccco3)c(=O)n2nc1Cc1ccccc1	inactive
Cc1cccc(N2CCN(C(=O)c3cnc(N4CCCC4)nc3C)CC2)c1C	20.6 µM (active)
O=C(NCc1cccs1)C1CCN(S(=O)(=O)c2ccc3c(c2)OCCO3)CC1	inactive
O=C(CCN1CCc2ccccc2C(O)(c2ccccc2)C1)c1ccc2c(c1)OCCO2 (stereo unspecified)	2.91 µM (active)
COc1cc(C=NC2CCCCC2)ccc1O	inactive
C=CCNc1nc(C)nc(OC)n1	inactive
Cc1ccc(NS(=O)(=O)c2ccc(F)cc2)nc1	inactive
Cc1cccc(NC(=O)c2cccc(C(F)(F)F)c2)c1	inactive
O=C(/C=C/c1ccc(Cl)c([N+](=O)[O-])c1)c1ccc(O)cc1	4.61 µM (active)
Cn1ccnc1SCC(=O)Nc1ccc2c(c1)OCCO2	inactive
O=C(NC1(C(F)(F)F)NC(=O)N(Cc2cccnc2)C1=O)c1ccccc1Cl (stereo unspecified)	inactive
CCNC(=O)c1cc2n(n1)CCCN(Cc1ccc(C)cc1)C2=O	inactive
Cc1oc(-c2ccccc2)nc1Cn1c(SCc2cccc(C(F)(F)F)c2)nc2cccnc21	25.9 µM (active)
